From the supplement of paper PMC10849652
The full data set covers some 7,900 targets. This sample favours those with a hit. About 0.6% of all pairs of compound and target were hits.

Columns and labels:
Experiment in all cases: log2 fold change, soluble protein after heating vs DMSO (PISA); higher = thermal stabilisation; K562 cells, 10 uM, 30 min; active = over 0.2 and 3.5 SD of the protein, either way, in both replicates (recomputed)
[1] = compound: CS(=O)(=O)c1ccc(-c2cnc(N)c(C(=O)Nc3ccccc3)n2)cc1
How it was run: (§1)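 K562 cells at 2×10^6 cells/mL were treated for 30 min with 10 μM compound, and aliquots were heated for 3 min over 48°C-58°C before pooling. Extraction used PBS with 0.5% NP-40 at 4°C, and soluble protein was the supernatant after 21,000xg for 90 min, measured by TMTpro 16plex LC-MS/MS with channel sums equalised. Thermal stability values, relative to control samples and from duplicates, are log2 fold changes.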

crizotinib = compound: C[C@@H](Oc1cc(-c2cnn(C3CCNCC3)c2)cnc1N)c1c(Cl)ccc(F)c1Cl [crizotinib]
How it was run: as §1

[2] = compound: C[C@@H]1COCCN1C2=NC(=NC(=C2)C3(CC3)S(=O)(=O)C)C4=C5C=CNC5=CC=C4
How it was run: as §1

[3] = compound: C[C@H](C1=CC=C(C=C1)C(=O)NC2=C3C=CNC3=NC=C2)N
How it was run: as §1

duvelisib = compound: C[C@H](Nc1ncnc2nc[nH]c12)c1cc2cccc(Cl)c2c(=O)n1-c1ccccc1 [duvelisib]
How it was run: as §1

gandotinib = compound: Cc1cc(Nc2cc(CN3CCOCC3)c3nc(C)c(Cc4ccc(Cl)cc4F)n3n2)n[nH]1 [gandotinib]
How it was run: as §1

tozasertib = compound: Cc1cc(Nc2cc(N3CCN(C)CC3)nc(Sc3ccc(NC(=O)C4CC4)cc3)n2)n[nH]1 [tozasertib]
How it was run: as §1

[4] = compound: Cc1cc(SCc2sc(-c3ccc(C(F)(F)F)cc3)nc2C)ccc1OCC(=O)O
How it was run: as §1

doramapimod = compound: Cc1ccc(-n2nc(C(C)(C)C)cc2NC(=O)Nc2ccc(OCCN3CCOCC3)c3ccccc23)cc1 [doramapimod]
How it was run: as §1

ispinesib = compound: Cc1ccc(C(=O)N(CCCN)[C@@H](c2nc3cc(Cl)ccc3c(=O)n2Cc2ccccc2)C(C)C)cc1 [ispinesib]
How it was run: as §1

bafetinib = compound: Cc1ccc(NC(=O)c2ccc(CN3CC[C@H](N(C)C)C3)c(C(F)(F)F)c2)cc1Nc1nccc(-c2cncnc2)n1 [bafetinib]
How it was run: as §1

[5] = compound: Cc1cccc(CC(=O)N2CCc3c2ccc(-c2cn(C)c4ncnc(N)c24)c3F)n1
How it was run: as §1

nilotinib = compound: Cc1cn(-c2cc(NC(=O)c3ccc(C)c(Nc4nccc(-c5cccnc5)n4)c3)cc(C(F)(F)F)c2)cn1 [nilotinib]
How it was run: as §1

[6] = compound: Cc1nc(Nc2n[nH]c3c2CN(C(=O)N[C@H](CN(C)C)c2ccccc2)C3(C)C)c2sccc2n1
How it was run: as §1

dasatinib = compound: Cc1nc(Nc2ncc(C(=O)Nc3c(C)cccc3Cl)s2)cc(N2CCN(CCO)CC2)n1 [dasatinib]
How it was run: as §1

[7] = compound: Cc1ncc(-c2ccnc(Nc3ccc(S(C)(=O)=O)cc3)n2)n1C(C)C
How it was run: as §1

[8] = compound: Cn1cc(-c2ccc3c(c2)CCN3C(=O)Cc2cccc(C(F)(F)F)c2)c2c(N)ncnc21
How it was run: as §1

[9] = compound: Cn1cc(-c2ccc3nnc(C(F)(F)c4ccc5ncccc5c4)n3n2)cn1
How it was run: as §1

tipifarnib = compound: Cn1cncc1[C@@](N)(c1ccc(Cl)cc1)c1ccc2c(c1)c(-c1cccc(Cl)c1)cc(=O)n2C [tipifarnib]
How it was run: as §1

mubritinib = compound: FC(F)(F)c1ccc(/C=C/c2nc(COc3ccc(CCCCn4ccnn4)cc3)co2)cc1 [mubritinib]
How it was run: as §1

Measured: log2 fold change

STAT3 (UniProt P40763)
Sequence of UniProt P40763 (P40763 whole entry, looked up): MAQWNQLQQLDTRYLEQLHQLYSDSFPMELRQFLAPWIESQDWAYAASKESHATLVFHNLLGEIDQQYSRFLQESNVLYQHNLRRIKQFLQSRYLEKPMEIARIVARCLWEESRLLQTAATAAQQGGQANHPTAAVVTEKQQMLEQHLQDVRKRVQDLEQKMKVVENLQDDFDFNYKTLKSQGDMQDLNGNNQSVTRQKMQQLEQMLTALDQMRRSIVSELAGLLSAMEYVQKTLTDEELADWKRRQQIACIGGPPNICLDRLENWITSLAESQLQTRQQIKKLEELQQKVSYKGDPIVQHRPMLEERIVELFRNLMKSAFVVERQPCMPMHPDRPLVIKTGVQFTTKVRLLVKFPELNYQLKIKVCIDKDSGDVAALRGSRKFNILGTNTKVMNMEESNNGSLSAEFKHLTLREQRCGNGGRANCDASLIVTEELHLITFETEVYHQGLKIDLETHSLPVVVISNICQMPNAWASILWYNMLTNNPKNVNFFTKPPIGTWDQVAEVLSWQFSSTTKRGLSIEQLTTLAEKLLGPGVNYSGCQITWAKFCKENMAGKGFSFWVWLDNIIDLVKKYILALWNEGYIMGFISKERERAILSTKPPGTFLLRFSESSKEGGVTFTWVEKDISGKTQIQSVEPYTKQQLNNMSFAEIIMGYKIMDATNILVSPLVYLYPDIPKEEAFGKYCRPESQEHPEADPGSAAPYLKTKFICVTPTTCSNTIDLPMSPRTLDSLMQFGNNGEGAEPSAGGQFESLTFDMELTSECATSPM
inactive: [1] 0.059 | crizotinib -0.126 | [2] 0.105 | [3] -0.063 | duvelisib 0 | gandotinib -0.184 | tozasertib 0.073 | [4] 0.088 | doramapimod -0.009 | ispinesib -0.03 | bafetinib -0.015 | [5] -0.003 | nilotinib -0.097 | [6] -0.216 | dasatinib -0.141 | [7] 0.026 | [8] -0.027 | [9] 0.013 | tipifarnib -0.172 | mubritinib 0.024

SMARCAD1 isoform 2 (UniProt Q9H4L7)
inactive: [1] 0.029 | crizotinib -0.112 | [2] 0.088 | [3] -0.054 | duvelisib 0.081 | gandotinib -0.042 | tozasertib 0.059 | [4] 0.15 | doramapimod -0.058 | ispinesib 0 | bafetinib 0.067 | [5] 0.014 | nilotinib 0.049 | [6] -0.056 | dasatinib -0.131 | [7] -0.049 | [8] 0.088 | [9] 0.034 | tipifarnib -0.144 | mubritinib 0.241

SNX12 isoform 1 (UniProt Q9UMY4)
Sequence of UniProt Q9UMY4 (Q9UMY4 whole entry, looked up): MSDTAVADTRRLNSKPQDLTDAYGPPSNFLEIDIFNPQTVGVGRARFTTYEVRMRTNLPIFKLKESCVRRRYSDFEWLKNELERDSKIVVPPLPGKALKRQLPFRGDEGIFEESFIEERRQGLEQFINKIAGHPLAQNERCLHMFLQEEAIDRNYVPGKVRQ
inactive: [1] 0.004 | crizotinib -0.055 | [2] 0.081 | [3] 0.007 | duvelisib -0.162 | gandotinib -0.204 | tozasertib 0.021 | [4] 0.044 | doramapimod -0.036 | ispinesib -0.097 | bafetinib -0.067 | [5] 0.042 | nilotinib -0.038 | [6] -0.016 | dasatinib -0.043 | [7] -0.191 | [8] 0.038 | [9] 0.008 | tipifarnib -0.015 | mubritinib -0.009

SURF2 (UniProt Q15527)
Sequence of UniProt Q15527 (Q15527 whole entry, looked up): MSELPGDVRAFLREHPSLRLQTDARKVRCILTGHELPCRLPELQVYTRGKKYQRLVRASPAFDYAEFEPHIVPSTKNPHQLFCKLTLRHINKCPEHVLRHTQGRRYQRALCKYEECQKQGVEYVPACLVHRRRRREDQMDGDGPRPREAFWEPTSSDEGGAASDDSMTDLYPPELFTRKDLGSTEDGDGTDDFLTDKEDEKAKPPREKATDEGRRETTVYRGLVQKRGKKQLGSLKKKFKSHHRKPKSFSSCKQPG
inactive: [1] -0.009 | crizotinib 0.084 | [2] -0.02 | [3] -0.118 | duvelisib 0.018 | gandotinib 0 | tozasertib -0.01 | [4] 0.04 | doramapimod -0.068 | ispinesib 0.038 | bafetinib -0.103 | [5] 0.039 | nilotinib 0.054 | [6] -0.048 | dasatinib -0.02 | [7] 0.082 | [8] -0.012 | [9] 0.053 | tipifarnib 0.034 | mubritinib -0.013

TARBP1 (UniProt Q13395)
Sequence of UniProt Q13395 (Q13395 whole entry, looked up): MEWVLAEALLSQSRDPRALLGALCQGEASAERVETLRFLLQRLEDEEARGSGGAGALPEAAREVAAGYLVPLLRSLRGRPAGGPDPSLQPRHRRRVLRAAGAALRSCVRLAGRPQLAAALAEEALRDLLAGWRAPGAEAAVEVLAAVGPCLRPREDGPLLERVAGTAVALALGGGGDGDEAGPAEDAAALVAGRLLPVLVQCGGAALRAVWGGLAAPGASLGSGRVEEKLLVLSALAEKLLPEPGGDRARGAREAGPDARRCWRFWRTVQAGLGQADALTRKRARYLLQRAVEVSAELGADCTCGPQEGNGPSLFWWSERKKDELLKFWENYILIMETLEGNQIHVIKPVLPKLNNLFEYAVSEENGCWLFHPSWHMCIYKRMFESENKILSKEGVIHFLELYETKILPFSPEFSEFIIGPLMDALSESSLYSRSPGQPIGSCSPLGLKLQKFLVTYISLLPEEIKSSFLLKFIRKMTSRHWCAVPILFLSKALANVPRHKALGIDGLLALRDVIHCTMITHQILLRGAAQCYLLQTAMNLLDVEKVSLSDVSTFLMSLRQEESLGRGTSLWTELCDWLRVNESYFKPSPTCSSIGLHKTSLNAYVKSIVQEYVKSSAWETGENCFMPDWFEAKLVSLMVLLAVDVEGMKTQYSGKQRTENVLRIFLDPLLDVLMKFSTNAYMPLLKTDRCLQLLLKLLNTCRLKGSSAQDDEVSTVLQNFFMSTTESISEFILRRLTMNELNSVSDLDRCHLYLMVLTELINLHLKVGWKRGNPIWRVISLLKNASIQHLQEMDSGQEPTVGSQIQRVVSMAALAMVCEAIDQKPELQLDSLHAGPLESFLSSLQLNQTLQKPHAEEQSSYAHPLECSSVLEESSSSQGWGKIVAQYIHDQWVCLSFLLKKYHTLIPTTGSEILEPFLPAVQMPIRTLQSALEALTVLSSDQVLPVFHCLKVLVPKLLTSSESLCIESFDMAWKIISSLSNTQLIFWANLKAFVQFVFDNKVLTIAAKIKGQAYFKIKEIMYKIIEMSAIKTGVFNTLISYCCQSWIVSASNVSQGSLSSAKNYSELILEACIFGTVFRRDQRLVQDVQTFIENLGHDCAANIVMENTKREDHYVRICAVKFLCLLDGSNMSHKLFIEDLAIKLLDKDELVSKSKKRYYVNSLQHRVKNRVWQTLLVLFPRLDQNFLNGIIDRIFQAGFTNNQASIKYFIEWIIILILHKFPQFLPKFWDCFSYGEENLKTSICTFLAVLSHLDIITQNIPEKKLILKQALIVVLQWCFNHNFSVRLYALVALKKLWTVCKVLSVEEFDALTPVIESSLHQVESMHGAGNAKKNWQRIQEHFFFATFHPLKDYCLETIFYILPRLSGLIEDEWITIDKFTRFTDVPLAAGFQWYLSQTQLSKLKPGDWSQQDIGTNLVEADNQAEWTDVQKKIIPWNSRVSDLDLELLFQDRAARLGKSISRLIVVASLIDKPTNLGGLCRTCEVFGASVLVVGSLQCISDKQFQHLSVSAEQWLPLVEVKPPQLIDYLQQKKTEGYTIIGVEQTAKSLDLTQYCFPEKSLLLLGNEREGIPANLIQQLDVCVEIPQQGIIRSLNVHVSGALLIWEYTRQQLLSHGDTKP
inactive: [1] 0.076 | crizotinib 0.016 | [2] 0.028 | [3] -0.074 | duvelisib -0.046 | gandotinib -0.075 | tozasertib -0.018 | [4] 0.038 | doramapimod -0.004 | ispinesib 0.026 | bafetinib -0.022 | [5] 0.005 | nilotinib 0.019 | [6] 0.081 | dasatinib -0.058 | [7] -0.026 | [8] 0.116 | [9] -0.013 | tipifarnib 0.036 | mubritinib -0.055

TAOK1 (UniProt Q7L7X3)
Sequence of UniProt Q7L7X3 (Q7L7X3 whole entry, looked up): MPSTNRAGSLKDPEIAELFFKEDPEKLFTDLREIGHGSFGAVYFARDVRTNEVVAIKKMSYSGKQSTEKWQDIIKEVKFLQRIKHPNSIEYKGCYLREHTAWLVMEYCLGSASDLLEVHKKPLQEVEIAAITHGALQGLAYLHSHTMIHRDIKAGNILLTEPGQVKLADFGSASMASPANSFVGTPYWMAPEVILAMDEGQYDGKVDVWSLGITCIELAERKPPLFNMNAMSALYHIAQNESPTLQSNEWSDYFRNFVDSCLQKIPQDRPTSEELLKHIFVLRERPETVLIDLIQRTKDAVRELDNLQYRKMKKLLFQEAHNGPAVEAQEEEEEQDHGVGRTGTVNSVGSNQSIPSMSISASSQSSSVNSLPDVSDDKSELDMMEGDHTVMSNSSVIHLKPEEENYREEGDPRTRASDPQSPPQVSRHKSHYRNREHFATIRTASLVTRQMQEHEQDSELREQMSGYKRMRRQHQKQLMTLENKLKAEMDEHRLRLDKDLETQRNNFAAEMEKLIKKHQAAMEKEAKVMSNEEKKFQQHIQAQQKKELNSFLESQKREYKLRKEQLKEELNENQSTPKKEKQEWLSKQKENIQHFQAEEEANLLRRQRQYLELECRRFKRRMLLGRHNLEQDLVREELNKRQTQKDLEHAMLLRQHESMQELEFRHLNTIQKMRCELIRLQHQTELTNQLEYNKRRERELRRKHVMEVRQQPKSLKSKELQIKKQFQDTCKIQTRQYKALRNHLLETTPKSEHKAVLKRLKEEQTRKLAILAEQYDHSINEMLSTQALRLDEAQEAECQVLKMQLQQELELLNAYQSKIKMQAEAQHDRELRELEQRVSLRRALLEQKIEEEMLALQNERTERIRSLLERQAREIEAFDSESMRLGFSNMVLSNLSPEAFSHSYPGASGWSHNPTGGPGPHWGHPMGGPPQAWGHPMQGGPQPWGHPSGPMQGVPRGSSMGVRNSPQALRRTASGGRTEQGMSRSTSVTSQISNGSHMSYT
inactive: [1] -0.002 | crizotinib -0.035 | [2] 0.011 | [3] -0.08 | duvelisib -0.012 | gandotinib -0.029 | tozasertib -0.027 | [4] 0.023 | doramapimod 0.021 | ispinesib -0.001 | bafetinib -0.056 | [5] 0.025 | nilotinib 0.007 | [6] -0.023 | dasatinib -0.014 | [7] -0.03 | [8] 0.043 | [9] -0.026 | tipifarnib 0.067 | mubritinib 0.078

TIMM29 (UniProt Q9BSF4)
Sequence of UniProt Q9BSF4 (Q9BSF4 whole entry, looked up): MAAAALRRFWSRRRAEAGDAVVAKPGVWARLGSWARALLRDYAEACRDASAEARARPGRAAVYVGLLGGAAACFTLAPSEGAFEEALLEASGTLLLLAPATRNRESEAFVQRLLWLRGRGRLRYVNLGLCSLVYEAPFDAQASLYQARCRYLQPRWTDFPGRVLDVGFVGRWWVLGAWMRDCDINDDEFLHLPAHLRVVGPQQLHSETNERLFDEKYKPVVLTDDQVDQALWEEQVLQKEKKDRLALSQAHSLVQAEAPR
inactive: [1] 0.044 | crizotinib 0.08 | [2] 0.065 | [3] -0.033 | duvelisib -0.015 | gandotinib -0.014 | tozasertib 0.012 | [4] 0.02 | doramapimod 0.185 | ispinesib 0.033 | bafetinib -0.051 | [5] -0.077 | nilotinib -0.002 | [6] 0.069 | dasatinib -0.031 | [7] -0.039 | [8] -0.029 | [9] 0.057 | tipifarnib -0.046 | mubritinib 0.064

SLC7A6 (UniProt Q92536)
Sequence of UniProt Q92536 (Q92536 whole entry, looked up): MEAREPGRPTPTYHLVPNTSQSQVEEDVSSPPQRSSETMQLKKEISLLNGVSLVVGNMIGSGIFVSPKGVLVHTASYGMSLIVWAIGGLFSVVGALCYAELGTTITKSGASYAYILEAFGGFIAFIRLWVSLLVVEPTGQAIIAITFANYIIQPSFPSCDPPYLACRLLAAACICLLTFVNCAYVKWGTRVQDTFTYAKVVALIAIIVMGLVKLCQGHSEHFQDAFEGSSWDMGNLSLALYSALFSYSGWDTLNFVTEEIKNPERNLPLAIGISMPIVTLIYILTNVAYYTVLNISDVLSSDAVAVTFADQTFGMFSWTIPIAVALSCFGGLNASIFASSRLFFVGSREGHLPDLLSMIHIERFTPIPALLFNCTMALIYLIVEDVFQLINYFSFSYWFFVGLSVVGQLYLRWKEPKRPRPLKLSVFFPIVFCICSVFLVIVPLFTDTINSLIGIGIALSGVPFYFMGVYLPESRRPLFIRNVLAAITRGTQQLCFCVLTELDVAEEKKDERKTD
inactive: [1] -0.011 | crizotinib 0.065 | [2] -0.173 | [3] -0.149 | duvelisib 0.116 | gandotinib -0.114 | tozasertib -0.006 | [4] -0.041 | doramapimod 0.001 | ispinesib 0.17 | bafetinib 0.042 | [5] 0.029 | nilotinib 0.046 | [6] 0.008 | dasatinib 0.04 | [7] -0.007 | [8] 0.024 | [9] -0.087 | tipifarnib -0.016 | mubritinib 0.049
